# Bioassay records as filed in PubChem BioAssay.
# PLC-beta3 inh: human PLC-beta3 inhibitors, primary screen, biochemical, fluorescence; AID 720704, 2013; 370,000 compounds, 0.18% hits; inhibition, % at 12.2 µM; Purified PLC-beta3, fluorogenic substrate; in the data active means inhibition above about 11%;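 further: 0% = median of compound wells on plate and 100% = full blocker control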
# ADAM17 inh: ADAM17 inhibitors, primary screen, biochemical, QFRET; AID 720648, 2013; 370,000 compounds, 0.83% hits; recombinant ADAM17, EDANS/DABCYL FRET peptide cleavage; Disintegrin and metalloproteinase domain-containing protein 17 (Homo sapiens), P78536; inhibition, % at 6.95 µM;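 active means inhibition above the mean of compounds lying between control limits plus 3 SD, set per campaign, cut at about 8.5% in these data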;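 further: 0% = DMSO-only wells as the low control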
# Target sequence (P78536 215-824 limits assumed): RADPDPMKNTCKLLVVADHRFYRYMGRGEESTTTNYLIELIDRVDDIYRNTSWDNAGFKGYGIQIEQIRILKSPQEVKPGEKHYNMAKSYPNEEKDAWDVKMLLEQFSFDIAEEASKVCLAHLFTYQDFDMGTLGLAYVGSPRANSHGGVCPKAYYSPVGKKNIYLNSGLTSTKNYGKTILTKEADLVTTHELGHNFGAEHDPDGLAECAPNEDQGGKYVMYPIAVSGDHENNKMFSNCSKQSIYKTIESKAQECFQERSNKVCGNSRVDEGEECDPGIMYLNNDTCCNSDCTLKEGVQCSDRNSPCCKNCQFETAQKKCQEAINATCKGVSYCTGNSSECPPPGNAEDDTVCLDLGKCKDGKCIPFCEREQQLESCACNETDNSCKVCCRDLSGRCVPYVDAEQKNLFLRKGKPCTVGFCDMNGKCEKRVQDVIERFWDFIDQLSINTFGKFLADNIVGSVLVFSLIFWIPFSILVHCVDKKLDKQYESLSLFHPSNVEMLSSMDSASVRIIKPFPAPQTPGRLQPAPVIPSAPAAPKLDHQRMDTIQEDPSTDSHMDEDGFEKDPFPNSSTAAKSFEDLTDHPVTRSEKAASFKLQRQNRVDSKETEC
# PLCg1 inh: PLC-gamma1 enzyme inhibitors, primary screen, biochemical, fluorescence, purified enzyme | 1-phosphatidylinositol 4,5-bisphosphate phosphodiesterase gamma-1 (Homo sapiens), P19174 | fluorogenic substrate | inhibition, % at 12.2 µM | 370,000 compounds, 0.84% hits
# ADAM10 inh: human ADAM10 inhibitors, primary screen, biochemical, QFRET, HTS; Disintegrin and metalloproteinase domain-containing protein 10 (Homo sapiens), O14672; recombinant ADAM10, EDANS/DABCYL FRET peptide cleavage, 3 h; inhibition, % at 7 µM; 370,000 compounds, 0.62% hits; AID 720582, 2013;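 active means inhibition above a per-campaign cutoff equal to the mean of compounds falling between control-based bounds plus 3 SD, cut at about 20% in these data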;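 further: 0% = DMSO wells while the 100% control is not disclosed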
# Rce1 inh: yeast Rce1p protease inhibitors, primary screen, biochemical, fluorescence, cell-free homogeneous. CAAX prenyl protease 2 (Saccharomyces cerevisiae (strain ATCC 204508 / S288c)), Q03530. yeast membranes, quenched prenylated peptide cleavage fluorescence. calls only. 290,000 compounds, 0.27% hits. AID 2563, 2010;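 active means fall in fluorescence gain of 50% or more versus controls, with final raw signal at or below 3038400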;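 further: plate controls were neutral control wells for no effect and wells lacking membranes for full effect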
# PLCg1 ctr: PLC-gamma1 enzyme inhibitors, counter-screen for PLC-beta3 inhibitor project, biochemical, fluorescence | purified PLC-gamma1, fluorogenic substrate | AID 743258, 2014 | 3,300 compounds, 3.1% hits | shares compounds with PLCg1 inh | inhibition, % at 12.3 µM
# PLCb3 confirm: PLC-beta3 inhibitor confirmation, biochemical, fluorescence, purified enzyme. shares compounds with PLCg1 inh. AID 743261, 2014. inhibition, % at 12.3 µM. 3,300 compounds, 1% hits. fluorogenic substrate fluorescence; in the data active means inhibition above about 11%
# * marks the source's active call; other numbers are inactive results; i = inactive; · = no result given. Hits are enriched below; roughly 2.1% of the tested compounds scored in any of these assays. Unless noted, no stated cut-off is given here; in the data, active means inhibition above about 9.5%; inactive means the rest.
SMILES,PLC-beta3 inh,ADAM17 inh,PLCg1 inh,ADAM10 inh,Rce1 inh,PLCg1 ctr,PLCb3 confirm
Cc1ccc(NC(=O)C2CCN(S(=O)(=O)c3ccc4c(c3)OCCO4)CC2)nc1,-5,1,0,-5,i,·,·
CCOc1cc(CNCC2CCCN2CC)cc(Cl)c1OC (stereo unspecified),1,5,12*,2,i,-1,-1
O=C(CNC(=O)c1ccccc1)NCC(=O)OCC(=O)c1ccc(F)cc1,3,-3,2,1,i,·,·
Cc1nnc(N/N=C/c2ccc(Br)cc2)n1N,1,0,6,3,i,·,·
CC1=NN(c2ccc(N)cc2)C(=O)C1,-9,-4,-6,-2,i,·,·
COc1ccc(S(=O)(=O)Nc2c(C)nc3nc(C)[nH]n3c2=O)cc1,8,3,11*,5,i,-8,-2
CCn1c(SCC(=O)Nc2ccc(OC)c(OC)c2)nnc1-c1cccs1,10,4,12*,5,·,-3,-4
CN(Cc1nccn1C)C(=O)CCc1nnc(CCC2CCCCC2)o1,2,-3,-4,5,i,·,·
C/C(CC(=O)Nc1ccc([N+](=O)[O-])cc1)=N\NC(=O)c1ccccc1[N+](=O)[O-],5,4,11*,18,i,1,3
C[C@H]1CN(S(=O)(=O)C(C)(C)C)[C@@H](CCO)/C1=C\CCO,1,3,11*,-3,·,-1,0
COc1ccc(C(=O)Nc2ccc(S(=O)(=O)N3CCCCC3C)cc2)c(OC)c1OC (stereo unspecified),12*,6,10*,10,i,3,-1
Cc1ccccc1S(=O)(=O)N1CCCc2nc(C)c(C)cc21,-1,-4,-2,-4,·,·,·
N#Cc1ccccc1S(=O)(=O)N1CCN(C(=O)C2CC(=O)N(c3ccc4c(c3)OCCO4)C2)CC1 (stereo unspecified),-8,-2,0,-14,·,·,·
CCOC(=O)C1(C)CCCCCN1C(=O)c1ccc(C(F)(F)F)nc1C (stereo unspecified),5,1,4,-8,·,·,·
COC(=O)[C@]12C[C@H](CC(=O)NCCC(C)C)C(=O)N(Cc3ccc(Cl)cc3Cl)C1=C[C@H](C1CCCC1)O[C@@H]2C,1,5,11*,4,·,3,3
CCCn1c(N2CCC(Cc3ccccc3)CC2)nc2c1c(=O)[nH]c(=O)n2C,4,3,12*,2,i,0,-2
COc1ccc(C(=O)C2CCCN(S(=O)(=O)c3ccc(C(C)=O)cc3)C2)c(C)c1 (stereo unspecified),-1,2,0,1,i,·,·
COC(=O)[C@]12C[C@H](CC(=O)NCc3cccs3)C(=O)N(Cc3ccc4c(c3)OCO4)C1=C[C@H](C(C)(C)C)O[C@@H]2C,2,3,5,7,·,·,·
O=C(O)c1cccnc1SCc1ccc([N+](=O)[O-])cc1,-4,0,2,11,i,·,·
Nc1[nH]c(C(=O)c2ccccc2)c(-c2ccc3ccccc3c2)c1C(=O)NCc1ccc(F)cc1,-10,-5,-9,-11,·,·,·
COc1ccccc1-n1nnnc1SCC(=O)Nc1ccc(C)c(N)c1,-4,3,5,-6,i,·,·
NS(=O)(=O)c1ccc(NC(=S)NNC(=O)CCC(=O)Nc2ccccc2Cl)cc1,-6,-3,0,-13,i,·,·
CCOP(=O)(OCC)C(NC(=O)Nc1ccc(C)c(Cl)c1)c1ccccc1 (stereo unspecified),3,9,7,7,i,·,·
CCCCNC(=O)C1(C)CCCCN1C(=O)c1cc2ccccc2s1 (stereo unspecified),13*,1,5,-4,·,-1,4
Cc1ccc(-n2nc3c(=O)n(CCCC(=O)NCc4ccccc4C)nc(C)c3c2C)cc1,-2,3,14*,-1,i,-8,-3
SMILES,PLC-beta3 inh,ADAM17 inh,PLCg1 inh,ADAM10 inh,Rce1 inh,PLCg1 ctr,PLCb3 confirm
O=C(NCc1ccco1)c1cccc(F)c1,-6,-4,10*,-5,i,-6,-2
O=C(Nc1ccncc1)c1cccc(S(=O)(=O)N2CCCC2)c1,-3,8,10*,-4,i,-2,-3
O=C(Cc1ccccc1Cl)Nc1cccc(S(=O)(=O)N2CCOCC2)c1,2,5,9.9*,10,i,-3,-3
CCc1ccccc1NC(=O)CN1CCN(C(=O)CCC(=O)N2CCC(c3ccccc3)=N2)CC1,-1,7,13*,5,·,-3,-4
CS(=O)(=O)N(CC(=O)NCCSCc1ccccc1Cl)c1ccc(F)cc1,0,7,13*,11,i,-4,-2
CC(CNC(=O)c1cc(Cl)ccc1[N+](=O)[O-])NC(=O)c1cc(Cl)ccc1[N+](=O)[O-] (stereo unspecified),4,4,11*,1,i,-3,-1
CCN(c1ccccc1)S(=O)(=O)c1ccc(C(=O)Nc2ccncc2)cc1,2,-1,6,6,i,·,·
COC(=O)[C@]12C[C@H](CC(=O)NCc3cccc(C(F)(F)F)c3)C(=O)N(Cc3ccccc3)C1=C[C@H](C1CCCC1)O[C@@H]2C,8,6,3,13,·,·,·
Nn1cnnc1N/N=C/c1ccccc1C(F)(F)F,-1,2,7,3,i,·,·
COc1ccc(OC)c(NC(=O)NCCc2c[nH]c3ccccc23)c1,-1,-2,12*,-2,i,-6,-4
CC(C)NC(=O)C1(C)CN(S(C)(=O)=O)CC(=O)N1Cc1cccc(C(F)(F)F)c1 (stereo unspecified),-2,0,-2,-4,·,·,·
Cc1ccccc1CN1CCCCC(NC(=O)c2ccccc2C)C1=O (stereo unspecified),1,3,6,7,·,·,·
COc1ccc(C(=O)Nc2ccc(C)c(S(=O)(=O)N3CCCCCC3)c2)cc1,5,4,11*,12,i,5,6
CS(=O)(=O)N1CCN(c2ccccc2NC(=S)NC(=O)c2ccccc2[N+](=O)[O-])CC1,8,-1,9.9*,3,·,-2,-1
COc1ccc(S(=O)(=O)NCCCN2CCOCC2)cc1F,0,4,9.5*,6,i,8,1
O=C1CN(C(=O)c2ccccc2F)C(c2ccccc2)c2cc(Cl)ccc2N1 (stereo unspecified),-5,1,10*,18,i,-4,0
Cn1cnnc1Sc1ccc(C(=O)NCCC23CC4CC(CC(C4)C2)C3)cc1[N+](=O)[O-],3,6,9.5*,14,i,-2,-4
CSc1nc(-c2ccc(F)cc2)cc(=O)[nH]1,-2,0,-6,5,i,·,·
